Assay outcomes as filed in PubChem.
HCMV inh: qHTS Assay for inhibitors of the human cytomegalovirus (HCMV) | HFF cells, HCMV-luciferase reporter, 72 h; active compounds read low | AID 1259415, 2018 | activity change, negative = inhibition, % at 57.5 µM | hit rate 4.5% among 410,000; in the data active = activity change below about -60%; inconclusive = no clear call, values can overlap the other calls; inactive = above about -39%
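Luciferase read-out from HCMV-luciferase-infected HFFs (MOI 1 PFU/cell) 72 h post infection at 37C; compounds added after 16 h cell attachment; activity normalized between buffer-only basal and Salinomycin (10uM) inhibitor controls.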
FMDV inh: High Throughput Screening for Foot and Mouth Disease Virus Antivirals. FMDV antiviral cell-based qHTS. Potency, µM (series often up to 57.9 µM), for inactives: at the highest dose activity change, negative = inhibition, usual class: inhibitors. hit rate 1.2% among 410,000. AID 1159524, 2015; calls by dose curve; tested in HEK293T cells; also: read-out not given here; potency is read from the fitted curve at half-maximal effect; nearly all actives have a fitted effect of over 45% in size
VACV mCherry inh: qHTS for Stage-Specific Inhibitors of Vaccinia Orthopoxvirus: mCherry Reporter Primary qHTS. Potency, µM (series often up to 36.5 µM), inactives show top-dose activity change, negative = inhibition, usual class: inhibitors. Vaccinia virus mCherry reporter infection, fluorescence. hit rate 0.63% among 310,000. AID 720579, 2013; calls by dose curve; tested in A549 cells; also: potency is read from the fitted curve at half-maximal effect; nearly all actives have a fitted effect of over 35% in size
Vaccinia Venus: qHTS for Stage-Specific Inhibitors of Vaccinia Orthopoxvirus: Venus Reporter Primary qHTS; Potency, µM (titrated, usually from 36.5 µM), for inactives: top-dose activity change, negative = inhibition, hits mostly inhibitors; AID 720580, 2013; hit rate 0.46% among 330,000; Vaccinia virus Venus reporter expression, fluorescence; calls by dose curve; tested in A549 cells; also: potency is read from the fitted curve at half-maximal effect; nearly all actives have a fitted effect of over 30% in size
LASV entry inh: qHTS for Inhibitors of binding or entry into cells for Lassa Virus; Lassa virus pseudotype entry inhibition, cell reporter; Potency, µM (highest dose often 37.9 µM), for inactives: at the highest dose activity change, negative = inhibition, actives largely listed as inhibitors; hit rate 1.2% among 300,000; calls by dose curve; tested in HEK293 cells; also: potency is read from the fitted curve at half-maximal effect; nearly all actives have a fitted effect of over 50% in size
MARV entry inh: qHTS for inhibitors of binding or entry into cells for Marburg Virus; Marburg virus pseudotyped entry inhibition, cell reporter; Potency, µM (series often up to 37.8 µM), for the others: at the top dose activity change, negative = inhibition, hits mostly inhibitors; hit rate 1.8% among 300,000; AID 540276, 2011; calls by dose curve; tested in HEK293 cells; also: potency is read from the fitted curve at half-maximal effect
An asterisk follows results filed as active; ! = a repeat was not active; [ ] = remark or other dose. The list is not random: actives were taken first. Their share in the collection is about 6.5%. % is scaled to controls: 0 for no effect and ±100 for the full control effect.

For COc1ccc(N)cc1-n1c(C)ccc1C the results were HCMV inh -65*, FMDV inh 3%, VACV mCherry inh inconclusive, Vaccinia Venus -16%, LASV entry inh -1%[46.1 µM] and MARV entry inh inconclusive.
Screening Cc1ccc(S(=O)(=O)C(NC(=O)c2ccccc2)=C(Cl)Cl)cc1 returned HCMV inh -74*, FMDV inh 13µM*, VACV mCherry inh inconclusive, Vaccinia Venus inconclusive, LASV entry inh inconclusive and MARV entry inh inconclusive.
`O=C(CCc1cccnc1)NCC1Cc2cccc(-c3ncccn3)c2O1` (stereo unspecified) gave FMDV inh -10%, VACV mCherry inh -2% and Vaccinia Venus 18%.
O=S(=O)(NCC(c1ccco1)S(=O)(=O)c1cccs1)c1ccc(Cl)cc1 (stereo unspecified) was read as HCMV inh inconclusive, FMDV inh 20%, VACV mCherry inh -12%[7.34 µM], Vaccinia Venus -8%[7.34 µM] and LASV entry inh -10%[46.1 µM].
C=CC[n+]1c(-c2ccc(C)cc2)csc1Nc1ccc(NC(C)=O)cc1 was read as HCMV inh -88*, FMDV inh inconclusive, LASV entry inh 2.3µM* and MARV entry inh 6.5µM*.
Screening O=C(CN1C(=O)/C(=C/c2ccc(Cl)cc2)SC1=S)NC1C=CS(=O)(=O)C1 (stereo unspecified) returned HCMV inh -31 and FMDV inh 0%.
`O=C(CN1CCC(C(O)(c2ccccc2)c2ccccc2)CC1)Nc1cc(Cl)ccc1Cl` gave HCMV inh 55, VACV mCherry inh -15%, Vaccinia Venus -3%, LASV entry inh 8.2µM* and MARV entry inh inconclusive.
For CCc1ccc(Nc2n[n+](-c3ccccc3)c(-c3ccc(OCc4ccccc4)cc3)s2)cc1 the results were HCMV inh -96*, FMDV inh -1%, VACV mCherry inh inactive and Vaccinia Venus inconclusive.
For CN=C1c2cc3cc(OC)ccc3n2CCN1Cc1ccccc1 the results were HCMV inh -28, FMDV inh -24%, VACV mCherry inh inconclusive, Vaccinia Venus -27%, LASV entry inh inconclusive and MARV entry inh 11µM*.
CSc1ccc(/C=C/c2ccnc3ccccc23)cc1 was read as VACV mCherry inh -6% and Vaccinia Venus 4%.
Screening Cc1cccc(CSc2nnc(N)n2-c2ccccc2)c1 returned HCMV inh -27, FMDV inh -8%, LASV entry inh 13% and MARV entry inh -1%.
For CCOC(=O)Cc1csc(NC(=O)COc2ccc(N(C)S(=O)(=O)c3ccc(C)cc3)cc2)n1 the results were HCMV inh 17, FMDV inh 18µM*, VACV mCherry inh -15%, Vaccinia Venus -6%, LASV entry inh -21% and MARV entry inh inconclusive.
`CN(C)c1cc[n+](CC(=O)Nc2ccc(Cl)cc2)cc1` gave HCMV inh -89* and FMDV inh -36%.
Cc1ccc(S(=O)(=O)N[C@@H](Cc2ccccc2)C(=O)CCl)cc1 was read as HCMV inh 21, FMDV inh 32µM*, VACV mCherry inh -14%, Vaccinia Venus inconclusive, LASV entry inh 4.6µM* and MARV entry inh 10µM*.
CCc1ccc(NC(=O)C2CCN(c3ncnc4c3nc3n4CCCCC3)CC2)cc1 was read as HCMV inh -73*, FMDV inh inconclusive, VACV mCherry inh -4%, Vaccinia Venus -9%, LASV entry inh -30%[46.1 µM] and MARV entry inh 8%[46.1 µM].
`CN(C(=O)Nc1ccccc1)C1CCS(=O)(=O)C1` (stereo unspecified) gave HCMV inh -29, FMDV inh -3%, Vaccinia Venus -8%, LASV entry inh 3% and MARV entry inh 7%[46.1 µM].
C/C(=N\NC(=O)c1c(C)nc2ccccn12)c1ccc(O)cc1O was read as HCMV inh -82*, FMDV inh 3%, VACV mCherry inh inconclusive, Vaccinia Venus inconclusive, LASV entry inh -26%[46.1 µM] and MARV entry inh -27%[46.1 µM].
Screening COc1ccc(C(=O)/C=C/c2cn(CC(O)CN3CCCCCC3)c3ccccc23)cc1OC (stereo unspecified) returned HCMV inh -91*, FMDV inh -20%, VACV mCherry inh inconclusive, Vaccinia Venus -21%, LASV entry inh inconclusive and MARV entry inh inconclusive.
Screening COc1ccc(C(=O)NC(c2ccc(Cl)cc2)c2cc(Cl)c3cccnc3c2O)cc1 (stereo unspecified) returned HCMV inh 0, FMDV inh -10%, VACV mCherry inh 10µM*, Vaccinia Venus inconclusive and LASV entry inh -21%[46.1 µM].
For O=C(Nc1ccc(Cl)cc1)c1csc(C(O)c2cccc(OC(F)(F)F)c2)n1 (stereo unspecified) the results were HCMV inh -36.
O=C(Nc1ncn[nH]1)c1cccc(S(=O)(=O)N2CCOCC2)c1 was read as HCMV inh 6, FMDV inh -9%, VACV mCherry inh 5%, Vaccinia Venus 3%, LASV entry inh -19% and MARV entry inh inconclusive.
`O=C(/C=C/c1ccc(Cl)cc1)NC(=S)Nc1ccc(NC(=O)c2ccco2)cc1` gave HCMV inh -70*, FMDV inh -22%, VACV mCherry inh -21%, Vaccinia Venus -29%, LASV entry inh 1.6µM* and MARV entry inh inconclusive.
Screening Cc1cccc(C(=O)Nc2nc(-c3nnn(-c4cc(C)ccc4C)c3C)ns2)c1 returned HCMV inh -62*, FMDV inh inconclusive, VACV mCherry inh -23%[7.34 µM], Vaccinia Venus -25%[7.34 µM] and LASV entry inh -6%[46.1 µM].
Screening CCOC(=O)NC(=O)/C(C#N)=C(/C)N(C)C returned HCMV inh -15, FMDV inh 1%, VACV mCherry inh inactive, Vaccinia Venus -7%, LASV entry inh 9%[46.1 µM] and MARV entry inh -7%[46.1 µM].
Screening CC(C)(C)c1csc(NC(=O)c2cccnc2)n1 returned HCMV inh -31 and FMDV inh -4%.
For CCCNC(=O)N1CCC2(CC1)CN(C(=O)c1ccccc1)[C@H](CO)c1[nH]c3cc(OC)ccc3c12 the results were HCMV inh -2.
For COc1ccc(C)cc1NS(=O)(=O)c1ccc(-c2cnc(C3CC3)o2)cc1 the results were HCMV inh -103*, FMDV inh inconclusive, VACV mCherry inh inconclusive, Vaccinia Venus inconclusive and LASV entry inh inconclusive.
